Compound activity as filed in PubChem BioAssay.
GPR151 activ = human GPR151 activation | PathHunter beta-arrestin GPR151 cells, luminescence | activation, % at 11.2 µM | Q8TDV0 | AID 1508602 | 1% of 650,000 active; in the data active = activation above about 4.9%
FBW7 act = human FBW7 E3 ligase activation, primary screen; AlphaScreen FBW7–phospho-cyclin E peptide binding, activator screen; 0.13% of 650,000 active; AID 1259310; Q969H0; normalized activity (activation), % at 26.1 µM; in the data active = normalized activity above about 1.9%;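 also: purified mutant Fbw7 with reduced substrate affinity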
TEAD-YAP block = TEAD-YAP interaction inhibition | inhibition, % at 9.12 µM | AID 1259422 | HEK-TIYL cells, TEAD-Gal4/YAP UAS-luciferase luminescence | 1.4% of 640,000 active; in the data active = inhibition above about 32%
MITF primary = inhibitors of human MITF | AlphaScreen MITF homodimerization, bead proximity signal | inhibition, % at 2.6 µM | 0.91% of 650,000 active | AID 1259374; in the data active = inhibition above about 50%
Target sequence (O75030 whole entry, looked up): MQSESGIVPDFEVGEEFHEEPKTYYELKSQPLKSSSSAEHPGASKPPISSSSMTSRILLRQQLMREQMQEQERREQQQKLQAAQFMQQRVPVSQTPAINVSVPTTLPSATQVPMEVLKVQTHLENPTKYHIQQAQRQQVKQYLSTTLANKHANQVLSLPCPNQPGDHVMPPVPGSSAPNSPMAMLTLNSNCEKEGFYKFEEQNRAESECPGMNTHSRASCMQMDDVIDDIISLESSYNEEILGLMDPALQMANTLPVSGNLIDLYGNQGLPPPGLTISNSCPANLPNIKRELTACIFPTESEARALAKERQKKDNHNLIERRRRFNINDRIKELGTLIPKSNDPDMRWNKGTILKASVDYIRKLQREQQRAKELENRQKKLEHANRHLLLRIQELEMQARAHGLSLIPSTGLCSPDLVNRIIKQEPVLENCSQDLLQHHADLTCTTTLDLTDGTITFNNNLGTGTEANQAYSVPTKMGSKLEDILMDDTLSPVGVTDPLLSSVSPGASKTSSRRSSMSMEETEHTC
A number is an active result; 0 = inactive. In the library only some 3.4% were active in any assay of this set; here they are far more common.

SMILES | GPR151 activ | FBW7 act | TEAD-YAP block | MITF primary
CN(Cc1nc(-c2cccnc2)no1)S(=O)(=O)c1ccc(Br)cc1 | 0 | 0 | 0 | 0
CCC(=O)/C=C/n1c(=S)oc2ccccc21 | 0 | 0 | 55 | 0
CC12CC3CC(C)(C1)CC(CNC(=O)COc1ccccc1)(C3)C2 | 0 | 0 | 0 | 0
O=C(c1ccn(-c2ccnc(Nc3ccc(N4CCOCC4)cc3)c2)n1)N1CCC(O)CC1 | 0 | 0 | 60.3 | 0
CCOc1ccc(-c2cc(=O)n(CC(=O)NCc3cccs3)cn2)cc1 | 0 | 0 | 44 | 0
COc1cc(OC)cc(C(=O)Nc2cc(C34CC5CC(CC(C5)C3)C4)ccc2C)c1 | 0 | 0 | 0 | 0
CCOC(=O)C1CCCN(S(=O)(=O)c2cc(C(=O)Nc3ccc(Oc4ccccc4)cc3)ccc2F)C1 (stereo not drawn) | 0 | 0 | 53 | 0
O=C(Cn1ncc2ccccc21)N1CCC(Cc2ccccc2)CC1 | 0 | 0 | 0 | 0
CCCC1(CCC)NC(=O)N(CC(=O)Nc2ccc(C(C)=O)cc2)C1=O | 0 | 0 | 0 | 0
COc1cc(OC)cc(C(=O)N/N=C(\C)CC(=O)NC2CCCCC2)c1 | 0 | 0 | 60.3 | 0
COc1cc(/C=N/NC(=O)c2n[nH]c3c2CCC3)ccc1O | 0 | 0 | 47 | 0
Cc1ccc(-n2[nH]c(C)c(/C=N/c3ccccn3)c2=O)cc1 | 0 | 0 | 0 | 0
CC1=CC2=NC(=O)/C(=C\c3ccc(OCc4ccc5c(c4)OCO5)c(Cl)c3)C(=N)N2O1 | 0 | 0 | 59 | 0
COc1ccc(-c2nc(C(N)=O)c3[nH]c(=O)n(-c4ccc(Cl)cc4)c3n2)cc1O | 0 | 0 | 51 | 0
Cc1c(C(=O)N2CCN(Cc3ccccc3)CC2)sc2ncnc(N3CCN(c4ccccn4)CC3)c12 | 0 | 0 | 36.5 | 0
CCOC(=O)c1[nH]c(C)c(C(=O)Nc2ccc(C)cc2C)c1C | 0 | 0 | 51.4 | 0
Brc1cccc(-c2nc(-c3ccccn3)no2)c1 | 0 | 0 | 73 | 0
CCS(=O)(=O)C1=NN2C(=N)/C(=C\c3ccc(Br)o3)C(=O)N=C2S1 | 0 | 0 | 0 | 77.7
CC1(C)Cc2cccc(OCC(=O)NCC3CN(c4ccccc4)C(=O)O3)c2O1 (stereo not drawn) | 0 | 0 | 0 | 0
O=C1Cc2cc(S(=O)(=O)Nc3ccc(Oc4ccccc4)cc3)cc3c2N1CCC3 | 0 | 0 | 0 | 0
CN(C)C(CNc1nc(-c2cccnc2)nc2sc3c(c12)CCC3)c1ccco1 (stereo not drawn) | 0 | 0 | 0 | 0
CC(=O)N1CCSc2cc(S(=O)(=O)N3CCC(Cc4ccccc4)CC3)ccc21 | 0 | 0 | 55 | 0
Cc1ccc(S(=O)(=O)CCC(=O)Nc2ccc(Oc3ccc4c(c3)C(=O)N(c3ccccc3C(F)(F)F)C4=O)cc2)cc1 | 0 | 0 | 0 | 0
NC(=O)c1sc2nc3cc4c(cc3cc2c1N)OCCO4 | 0 | 0 | 97.4 | 0
Cc1ccccc1CNC(=O)C(C)SCc1ccccc1 (stereo not drawn) | 0 | 0 | 0 | 0
SMILES | GPR151 activ | FBW7 act | TEAD-YAP block | MITF primary
Cc1ccccc1OCc1nc(-c2nonc2N)no1 | 0 | 0 | 0 | 0
CC12CCC(C(=O)Nc3ccc(Cl)c(Cl)c3)(CC1=O)C2(C)C (stereo not drawn) | 0 | 0 | 0 | 0
COCCNC(=O)/C(=C\c1ccco1)NC(=O)c1ccc(C)cc1 | 0 | 0 | 0 | 0
CCOc1cc(C=O)ccc1OCc1ccc(C(=O)OC)o1 | 0 | 0 | 0 | 0
O=C(COc1ccc(F)cc1F)Nc1ccc(F)cc1 | 0 | 0 | 0 | 0
O=c1nc(N/N=C/C=C/c2ccccc2)cn[nH]1 | 0 | 0 | 50 | 0
COc1ccc(Oc2nc3c(C)cccn3c(=O)c2/C=C(\C#N)C(=O)N2CCCCC2)cc1 | 0 | 0 | 0 | 0
CN(Cc1ccccc1)c1ccnc2c(-c3cccnc3)cnn12 | 0 | 0 | 0 | 0
CN(Cc1n[nH]c2c1CCCCC2)C(=O)CCc1nnc(-c2ccsc2)o1 | 0 | 0 | 0 | 0
CS(=O)(=O)N(CC(N)=O)c1ccc(Cl)cc1Cl | 0 | 0 | 0 | 0
CC(=O)Nc1ccc(NC(=O)c2cc3cc(Br)cc(Br)c3oc2=O)cc1 | 0 | 0 | 0 | 0
O=C1NC(c2cccc([N+](=O)[O-])c2)c2c1n[nH]c2-c1ccco1 (stereo not drawn) | 0 | 0 | 0 | 0
C=CCc1cccc(/C=N/NC(=O)c2ccccc2O)c1O | 0 | 0 | 42.5 | 0
C1=C(N2CCCC2)CCCC1=[N+]1CCCC1 | 0 | 0 | 42.1 | 0
CC1(C)Cc2ccccc2C2=C(C#N)C(=O)C(=O)N21 | 0 | 0 | 0 | 0
CCOc1cc(S(=O)(=O)NCc2ccncc2)ccc1F | 0 | 0 | 54 | 0
CCCCCCn1nc(C(=O)Nc2cc(C(N)=O)cc(C(N)=O)c2)c2ccccc2c1=O | 0 | 2.1 | 0 | 0
Cc1nnc(SCc2cnc(-c3ccc(C(C)C)cc3)s2)n1C | 0 | 0 | 58 | 0
Cc1onc(-c2c(Cl)cccc2Cl)c1C(=O)Nc1nc2ccc([N+](=O)[O-])cc2s1 | 0 | 0 | 49 | 0
Cc1ccc(/C=C/c2ccncc2)cc1 | 0 | 0 | 51 | 0
CCOC(=O)c1cnc2c(OC)cccc2c1NCCOC | 0 | 0 | 42 | 0
